Reference: PubChem BioAssay AID624300 (Southern Research Specialized Biocontainment Screening …, 2012)
In all, about 2,400 compounds went through this assay and about 360 (15%) were called active.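 The calls were made as follows: active = viability falls under 70% at one or more tested concentrations, taken as toxicity; inactive = viability stays over 70% at every dose.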 A selection follows. Measured potencies and affinities stand elsewhere.

Assay: viability loss in HeLa cells – cytotoxicity control for MgcRacGAP inhibitor project, dose response (AID 624300)
Conditions: CellTiter-Glo luminescence, 24 h; series mostly up to 100 µM

Compound | outcome
Cn1c(=O)c2ccccc2n2c(=S)[nH]nc12 | inactive
CC(OC(=O)CCN=C1NS(=O)(=O)c2ccccc21)C(=O)Nc1ccc(N(C)C)cc1 (centres undefined) | inactive
COc1cc2c(cc1NC(=S)Nc1cccc3ccccc13)oc1ccccc12 | inactive
CCNC(=S)Nc1cc2oc3ccccc3c2cc1OC | inactive
CC(=O)Nc1ccc(N=Nc2ccc(O)cc2)cc1 | inactive
CCN(C=NC1=NN(c2cccc(C(F)(F)F)c2)CC1)CC | inactive
Cc1ccc(-n2sc3ccccc3c2=O)cc1 | inactive
O=C(Cn1sc2ccccc2c1=O)Nc1ccc(F)cc1 | inactive
O=C(Cn1sc2ccccc2c1=O)Nc1ccccc1 | inactive
COc1ccc(N2CCN(c3ncccn3)CC2)cc1 | inactive
S=C(NCc1ccco1)NCc1ccco1 | inactive
COc1cc(CN2CCC(C(=O)N3CCCC(C)C3)CC2)cc(Br)c1O (centres undefined) | inactive
O=C(NC(=S)Nc1ccc(O)cc1)C1CCCC1 | inactive
COc1cc(/C=N/N=C2/SCC(=O)N2c2ccc(O)cc2)ccc1O | inactive
CN(C)c1ccc(NC(=O)CCN2C(=O)c3cccc([N+](=O)[O-])c3C2=O)cc1 | inactive
COc1cccc(Nc2ccc(N3CCCCC3)cc2)c1OC | inactive
C=CCNC(=S)N1CCN(Cc2ccc3c(c2)OCO3)CC1 | inactive
CCOc1ccc(C2NC(=O)C(C#N)=C(S)N2c2ccc(C)cc2)cc1OC (centres undefined) | inactive
COc1ccc(NC(=O)Nc2ccc(N(C)C)cc2)cc1 | inactive
CN(CCCCCCN(C)Cc1ccccc1O)Cc1ccccc1O | inactive

Compound | outcome
CCCc1c(C)[nH]c2ccc(C(=O)O)cc2c1=S | inactive
Nc1nc(Sc2ccc([N+](=O)[O-])c3nonc23)c2[nH]cnc2n1 | inactive
CCOC(=O)c1c(/N=C/C2=C(O)CCCC2=O)sc(C)c1C | inactive
O=C(O)c1cccc(-n2sc3ccccc3c2=O)c1 | inactive
Clc1ccccc1-c1nc(/C=N/N2CCOCC2)c2ccccn12 | inactive
O=C(CN1CCc2ccccc2C1)Nc1ccccc1C(F)(F)F | inactive
O=C(N/N=C/c1ccc(O)cc1)c1csc2c1CCCC2 | inactive
Oc1ccc(-c2nccs2)cc1 | inactive
CCN=c1scc(C)n1/N=C/c1cc(Br)c(O)c(OC)c1 | inactive
Cc1cc(=O)[nH]c2c(N=Nc3ccc(O)cc3)c(N)nn12 | inactive
CC1(C)CC(=O)C2=C(C1)Nc1ccccc1S2 | inactive
COc1cccc(/C=N/n2c(-c3n[nH]c4c3CCC4)n[nH]c2=S)c1O | inactive
O=C1CCC(C2CCc3cc(O)ccc3C2)C1 (centres undefined) | inactive
CCOc1ccccc1CN1CCC(N2CCOCC2)CC1 | inactive
CC(C)CC(=O)N1CCN(Cc2cccc([N+](=O)[O-])c2)CC1 | inactive
CCOc1cc(/C=N/NC(=O)CCc2n[nH]c(=O)[nH]c2=O)ccc1O | inactive
COc1ccc(-c2cn[nH]c2-c2ccc(O)cc2O)cc1OC | inactive
COc1cc2cc(-c3ccc(O)cc3O)nc(C)c2cc1OC | inactive
Oc1ccc(-c2csc(-c3cccnc3)n2)cc1O | inactive
S=c1[nH]nc(-c2cccnc2)n1/N=C/c1cccs1 | inactive

Compound | outcome
COc1ccc(C2NC(=O)C(C#N)=C(S)N2c2ccc(C)cc2)cc1OC (centres undefined) | inactive
N#CC1(Nc2ccc(-c3ccc(NC4(C#N)CCCC4)cc3)cc2)CCCC1 | inactive
Nc1ccc(N2CCCCC2)c(Cl)c1 | inactive
Cc1cccc(NC2=C(C#N)C(=O)NC3(CCCC3)S2)c1 | inactive
CCOc1cc(/C=C2/N=C(C)C(C(=O)OC)=C2O)ccc1O | inactive
COC(=O)C1=C(C)N(CC2CCCO2)C(=O)/C1=C\c1ccc(O)cc1 (centres undefined) | inactive
COc1cc(-c2nc3cnccn3c2Nc2c(C)cccc2C)ccc1O | inactive
COc1cc(-c2nc3ccccn3c2/N=C/c2cc(OC)c(O)cc2Cl)ccc1O | inactive
Cc1ccccc1CN(C)CCc1ccccn1 | inactive
Cc1nc(S/C(=C\c2ccc(-c3ccc(C(=O)O)c(Cl)c3)o2)C(=O)O)n[nH]1 | inactive
Cc1ccc(S(=O)(=O)Nc2ccc(N(C)C)cc2)cc1 | inactive
O=C1c2ccccc2C(=O)C1c1ccc(O)cc1 | inactive
Oc1ccc(N=Nc2ccccc2)cc1 | inactive
Cc1ccc(S(=O)(=O)/N=S(/c2ccccc2)C(C)C)cc1 (centres undefined) | inactive
COc1cc2c(cc1OC)C(c1cc(Br)c(OC)c(OC)c1)CC(=O)N2 (centres undefined) | inactive
CN(C)c1ccc(NC(=O)c2cccc(N3C(=O)C4C5C=CC(C5)C4C3=O)c2)cc1 (centres undefined) | inactive
CC(C(=O)NC(=O)NC1CCCCC1)N1CCN(c2ccc(O)cc2)CC1 (centres undefined) | inactive
COc1ccc(N[C@@H]2CCN3C(=O)c4ccccc4[C@@H]3C[C@H]2O)cc1 | inactive
N#CC1=C(S)N(c2ccccc2)C(c2ccc(-c3cccc(Cl)c3)o2)NC1=O (centres undefined) | inactive
